From publication PMC4336329 (PLoS ONE, 2015)
About 14,000 (4.5%) of roughly 310,000 compounds showed an effect of 50% or more. The effect is printed as a negative number. The sample holds strong results, similar compounds and a random draw of the others, so the mix is not that of the screen.
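Also: peak tail current of the secondary pulse compared with the same well before compound.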

These compounds were tested against human ether-à-go-go-related gene (hERG) potassium channel (human, UniProt Q12809) (assay: primary screen, population patch clamp on CHO cells stably expressing hERG; higher = less effect of the substance).
human ether-à-go-go-related gene (hERG) potassium channel, sequence (Q12809 whole entry, looked up): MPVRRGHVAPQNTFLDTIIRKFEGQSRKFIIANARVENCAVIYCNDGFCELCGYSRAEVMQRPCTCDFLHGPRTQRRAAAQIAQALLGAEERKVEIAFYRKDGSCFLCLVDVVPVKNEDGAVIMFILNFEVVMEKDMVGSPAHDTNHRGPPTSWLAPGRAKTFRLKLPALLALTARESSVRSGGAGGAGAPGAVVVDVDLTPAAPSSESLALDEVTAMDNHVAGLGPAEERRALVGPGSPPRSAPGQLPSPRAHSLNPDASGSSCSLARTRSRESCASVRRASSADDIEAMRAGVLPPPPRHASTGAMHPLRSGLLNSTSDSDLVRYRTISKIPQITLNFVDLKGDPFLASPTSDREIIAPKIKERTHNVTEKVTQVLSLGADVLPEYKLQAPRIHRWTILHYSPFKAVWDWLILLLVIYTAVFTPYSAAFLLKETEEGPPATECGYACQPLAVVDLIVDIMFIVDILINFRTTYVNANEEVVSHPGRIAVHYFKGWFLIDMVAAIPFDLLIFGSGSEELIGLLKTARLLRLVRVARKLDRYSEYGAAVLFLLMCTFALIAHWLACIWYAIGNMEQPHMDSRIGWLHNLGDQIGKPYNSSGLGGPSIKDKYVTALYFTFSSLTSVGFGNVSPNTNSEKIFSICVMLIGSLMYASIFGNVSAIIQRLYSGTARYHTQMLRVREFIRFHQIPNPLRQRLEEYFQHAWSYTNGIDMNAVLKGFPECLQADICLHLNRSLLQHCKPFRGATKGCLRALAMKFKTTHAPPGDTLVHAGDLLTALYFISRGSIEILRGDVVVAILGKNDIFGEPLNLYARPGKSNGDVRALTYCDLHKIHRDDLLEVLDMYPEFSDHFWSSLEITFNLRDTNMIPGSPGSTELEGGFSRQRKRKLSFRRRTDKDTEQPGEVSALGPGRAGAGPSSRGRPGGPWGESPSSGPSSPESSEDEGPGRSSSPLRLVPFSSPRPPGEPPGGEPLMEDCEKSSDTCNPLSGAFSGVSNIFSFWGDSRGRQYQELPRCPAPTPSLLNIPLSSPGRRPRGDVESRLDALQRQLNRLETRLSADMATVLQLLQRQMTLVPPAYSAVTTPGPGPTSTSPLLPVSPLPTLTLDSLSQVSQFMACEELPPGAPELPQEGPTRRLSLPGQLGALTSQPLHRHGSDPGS
For `CCCn1c(O)c(/C=C2\C=NN=C2c2ccccc2)sc1=S`, the “hERG current change (%, negative = inhibition) at 10uM” value was 7.93%.
With `O=C(CN1CCN(Cc2cccc(F)c2)CC1)NCc1ccccc1` the “hERG current change (%, negative = inhibition) at 10uM” value was -10.4%.
In the case of `Cc1ccc2c(CN3CCN(C(=O)c4ccco4)CC3)cc(=O)oc2c1C`, the “hERG current change (%, negative = inhibition) at 10uM” value is reported as -48.6%.
In the case of `Cc1ccc(SCCSc2ncccn2)cc1`, the “hERG current change (%, negative = inhibition) at 10uM” value is reported as -2.38%.
For `Cc1ccc(-c2noc(CN(C(=O)CCCCCN3C(=O)c4ccccc4C3=O)C(C)C)n2)cc1`, the “hERG current change (%, negative = inhibition) at 10uM” value was -15.3%.
For `Cc1cccc(-n2c(SCC(=O)Nc3nonc3C)nnc2-c2ccoc2C)c1`, the “hERG current change (%, negative = inhibition) at 10uM” value was -78.9%.
For `Oc1ccc(CNCC2COc3ccccc3O2)cc1` (stereo not shown), the “hERG current change (%, negative = inhibition) at 10uM” value was 4.89%.
In the case of `CCS(=O)(=O)Nc1ccc(C2=NN(C(=O)c3ccco3)C(c3cccc(F)c3)C2)cc1` (stereo not shown), the “hERG current change (%, negative = inhibition) at 10uM” value is reported as -32.4%.
With `O=C(c1cc(-c2ccccc2)nc2ccccc12)N1CCN(c2ccccc2O)CC1` the “hERG current change (%, negative = inhibition) at 10uM” value was -10.9%.
In the case of `CC(C)N(C(=O)c1sc2cc([N+](=O)[O-])ccc2c1Cl)C(C)C`, the “hERG current change (%, negative = inhibition) at 10uM” value is reported as -13.4%.
With `Cc1cccc(NC(=O)C2CCN(C(=O)c3ccc(Cl)cc3)CC2)n1` the “hERG current change (%, negative = inhibition) at 10uM” value was -51.5%.
`CCOC(=O)c1cnc(SCC(=O)Nc2nnc(CC)s2)nc1N` was tested, and the “hERG current change (%, negative = inhibition) at 10uM” value was 8.46%.
With `CC(C)(C)OC(=O)CC[C@@H](C(=O)NCCCCCCCCCCC(=O)N1CCN(C(=O)OC(C)(C)C)CC1)n1cc(CCCCCNC(=O)OC(C)(C)C)nn1` the “hERG current change (%, negative = inhibition) at 10uM” value was 4.12%.
`Cc1ccc(NC(=O)c2ccc(-n3cncn3)c([N+](=O)[O-])c2)cc1F` was tested, and the “hERG current change (%, negative = inhibition) at 10uM” value was -18.1%.
With `CCOC(=O)c1ccc(N=C2C(=S)N(c3ccc(C(=O)OCC)cc3)C(=N)N2/N=C/c2ccccc2)cc1` the “hERG current change (%, negative = inhibition) at 10uM” value was -52.7%.
With `Cn1cc(CN2CCCC(C(=O)c3cc(F)ccc3F)C2)c2ccccc21` (stereo not shown) the “hERG current change (%, negative = inhibition) at 10uM” value was -31.1%.
With `NC(=O)C1CCN(Cc2nc3cc(Cl)ccc3c(=O)[nH]2)CC1` the “hERG current change (%, negative = inhibition) at 10uM” value was 5.22%.
For `Cc1ccc(C2=NN(CCC(=O)N3CCC4(CC3)OCCO4)C(=O)CC2)cc1`, the “hERG current change (%, negative = inhibition) at 10uM” value was -57.5%.
For `Cc1ccc(N/C=C/C(=O)C(C)(C)C)c(O)c1`, the “hERG current change (%, negative = inhibition) at 10uM” value was -5.33%.
`O=C(O)CCn1c2c(c3ccccc31)CCCC2` was tested, and the “hERG current change (%, negative = inhibition) at 10uM” value was 25.3%.
`CC(C)(C)c1ccc(C(=O)N2CCC(NC(=O)c3ccccc3)CC2)cc1` was tested, and the “hERG current change (%, negative = inhibition) at 10uM” value was -1.48%.
For `COc1ccc(Cc2noc(CN3CCNC(=O)CC3)n2)cc1OC`, the “hERG current change (%, negative = inhibition) at 10uM” value was 6.36%.
In the case of `Oc1ccc2ccccc2c1CN1CCOCC1`, the “hERG current change (%, negative = inhibition) at 10uM” value is reported as -6.06%.
For `O.c1ccc2c(CN3CCN(C4CCCCC4)CC3)c[nH]c2c1`, the “hERG current change (%, negative = inhibition) at 10uM” value was -18.2%.
For `O=C(O)C(=O)O.c1ccc(OCCN2CCN(C(c3ccccc3)c3ccccc3)CC2)cc1`, the “hERG current change (%, negative = inhibition) at 10uM” value was -14.6%.
With `COc1ccc(N2CCN(CC(O)COc3cc(C)cc(C)c3)CC2)cc1.Cl` (stereo not shown) the “hERG current change (%, negative = inhibition) at 10uM” value was -48.8%.
For `Cc1ccc(-c2cc(-c3ccc(C)cc3)[n+](-c3ccccc3)c(-c3ccc(C)cc3)c2)cc1.[O-][Cl+3]([O-])([O-])[O-]`, the “hERG current change (%, negative = inhibition) at 10uM” value was -80.2%.
With `COc1ccc(-c2cn(CCC(=O)O)c(-c3ccc(Cl)nc3)n2)cc1` the “hERG current change (%, negative = inhibition) at 10uM” value was 9.6%.
`COC(=O)c1ccc(N2CCOCC2)c(F)c1` was tested, and the “hERG current change (%, negative = inhibition) at 10uM” value was 9.09%.
In the case of `CCOc1ccc(-n2c(COc3ccccc3)nnc2SCC(N)=O)cc1`, the “hERG current change (%, negative = inhibition) at 10uM” value is reported as -13.8%.
In the case of `O=C(NCCCN1CCCC1=O)NC1CCCCC1`, the “hERG current change (%, negative = inhibition) at 10uM” value is reported as 10.9%.
`COc1ccc(N2CCN(C(=O)COC(=O)Cc3c(F)cccc3Cl)CC2)cc1` was tested, and the “hERG current change (%, negative = inhibition) at 10uM” value was -79%.
`O=C(CN(C1CCCCC1)S(=O)(=O)c1ccc(Cl)cc1)NCCCO` was tested, and the “hERG current change (%, negative = inhibition) at 10uM” value was -25.8%.
`CCS(=O)(=O)c1ccc2oc(Nc3ccc(OC)c(OC)c3)nc2c1` was tested, and the “hERG current change (%, negative = inhibition) at 10uM” value was 8.05%.
`O=C(Nc1cccnc1)C1CCCN(c2ncnc3c2nc2n3CCCCC2)C1` (stereo not shown) was tested, and the “hERG current change (%, negative = inhibition) at 10uM” value was -36%.
In the case of `CC(c1ccccc1)N1CCC(CNC(=S)Nc2cccc(Cl)c2)C1` (stereo not shown), the “hERG current change (%, negative = inhibition) at 10uM” value is reported as -29.2%.
With `O=C(COc1ccc2ccccc2c1)N1CCN(C2CCN(Cc3ccccc3)CC2)CC1` the “hERG current change (%, negative = inhibition) at 10uM” value was -77.7%.
`Cn1cc(CN2CCCC(C(=O)c3ccc(-c4ccccc4)cc3)C2)cn1` (stereo not shown) was tested, and the “hERG current change (%, negative = inhibition) at 10uM” value was -34.4%.
For `Cn1nnc2cc(C(=O)Nc3ccc(Cl)cc3)ccc21`, the “hERG current change (%, negative = inhibition) at 10uM” value was -3.78%.
For `CN(CC(=O)NCc1ccc(Cl)cc1)S(=O)(=O)c1cccc2nsnc12`, the “hERG current change (%, negative = inhibition) at 10uM” value was -52.5%.
In the case of `COc1ccc(NS(=O)(=O)c2cccc(C(=O)NCC3CCCO3)c2)cc1` (stereo not shown), the “hERG current change (%, negative = inhibition) at 10uM” value is reported as -0.415%.
With `Cc1ccc(S(=O)(=O)N2CCC(C(=O)NCc3ccccc3CN3CCCC3)CC2)cc1C` the “hERG current change (%, negative = inhibition) at 10uM” value was -68.7%.
`Cc1ccccc1-c1nc(CN2CCC(C(=O)NCCC3=CCCCC3)CC2)c(C)o1` was tested, and the “hERG current change (%, negative = inhibition) at 10uM” value was -66.7%.
With `CC(C)Oc1ccc(C(=O)O)cc1` the “hERG current change (%, negative = inhibition) at 10uM” value was 16.5%.
`O=C(Oc1ccc(/C=N/Nc2nc(N3CCCCC3)nc(N3CCCCC3)n2)cc1)c1ccco1` was tested, and the “hERG current change (%, negative = inhibition) at 10uM” value was -9.1%.
`Cc1onc(-c2ccccc2)c1C(=O)OCC(=O)Nc1ccc(C#N)cc1` was tested, and the “hERG current change (%, negative = inhibition) at 10uM” value was -27.7%.
In the case of `COc1ccc(NC(=S)N(CCCN2CCCC2)Cc2cccs2)cc1`, the “hERG current change (%, negative = inhibition) at 10uM” value is reported as -48%.
With `CN(C)S(=O)(=O)Nc1cccc(-c2cn3c(n2)SCC3)c1` the “hERG current change (%, negative = inhibition) at 10uM” value was 11.2%.
`Cl.c1ccc(C(OCCN2CCNCC2)c2ccccc2)cc1` was tested, and the “hERG current change (%, negative = inhibition) at 10uM” value was -11.9%.
`CCCCn1c(N)c(N(CCOC)C(=O)c2c(CC)noc2C)c(=O)[nH]c1=O` was tested, and the “hERG current change (%, negative = inhibition) at 10uM” value was 19.9%.
`OC(COc1ccc(F)cc1Cl)CN1CCc2ccccc2C1` (stereo not shown) was tested, and the “hERG current change (%, negative = inhibition) at 10uM” value was -41.7%.
In the case of `CCCOC(=O)c1ccc(Cl)c(NC(=O)c2ccc(-c3ccccc3)cc2)c1`, the “hERG current change (%, negative = inhibition) at 10uM” value is reported as -5.63%.
With `Cc1cc(C)nc(/N=C(\N)N2CCCCCC2)n1` the “hERG current change (%, negative = inhibition) at 10uM” value was -3.86%.
In the case of `Cc1c(Cl)cccc1NC(=S)NCc1ccco1`, the “hERG current change (%, negative = inhibition) at 10uM” value is reported as 4.12%.
With `Cc1ccc(CNC(=O)CSc2nc3[nH]ncc3c(=O)[nH]2)cc1` the “hERG current change (%, negative = inhibition) at 10uM” value was 4.89%.
For `CC(=O)Nc1ccc2c(c1)N(S(=O)(=O)c1cccs1)CCC2`, the “hERG current change (%, negative = inhibition) at 10uM” value was -3.79%.
`CCN(CC)CCN1C(=O)Cn2c(C)c(C)c3cccc1c32.O=C(O)C(O)C(O)C(=O)O` was tested, and the “hERG current change (%, negative = inhibition) at 10uM” value was -65.1%.
With `COc1ccc(S(N)(=O)=O)cc1C(=O)NCCCN1CCN(c2ccccc2OC)CC1.CS(=O)(=O)O` the “hERG current change (%, negative = inhibition) at 10uM” value was 2.27%.
